Common to all, as to assay: protein-binding microarray (PBM); PBM: ~300 nM protein, 6 mM HEPES pH 7.8, 80 mM KCl, 0.5 mM EDTA, 0.5 mM EGTA, 6% glycerol, 35 ng/ul poly-dIdC, 1% milk, 1 h, room temperature; Ap Aiptasia and Nv Nematostella (sea anemones) / Co Capsaspora / Aq Amphimedon (sponge) / Dm Drosophila / Hu human; RHD is the Rel homology domain; high values mean tight binding
Details in all cases: dsDNA, one strand shown

The target in one assay is T1, GST-Ap-NF-kB RHD (Exaiptasia pallida (Aiptasia), UniProt A0A913YAJ5 2-422).
T1 sequence: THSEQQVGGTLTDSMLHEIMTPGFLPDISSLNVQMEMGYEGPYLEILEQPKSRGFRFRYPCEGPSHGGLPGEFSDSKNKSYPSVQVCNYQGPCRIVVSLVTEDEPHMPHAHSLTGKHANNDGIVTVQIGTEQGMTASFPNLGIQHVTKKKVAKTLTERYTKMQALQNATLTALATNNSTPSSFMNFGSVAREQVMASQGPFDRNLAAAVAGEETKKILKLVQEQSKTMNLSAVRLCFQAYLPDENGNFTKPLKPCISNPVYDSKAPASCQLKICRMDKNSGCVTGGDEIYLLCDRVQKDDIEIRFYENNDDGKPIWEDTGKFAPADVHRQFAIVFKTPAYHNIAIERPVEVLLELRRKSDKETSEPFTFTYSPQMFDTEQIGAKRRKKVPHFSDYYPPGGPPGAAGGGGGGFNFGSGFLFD

Assay [1] addresses T2, GST-Nv-NF-kB (Cys allele) (Nematostella vectensis, UniProt E5G601 2-411).
T2 sequence: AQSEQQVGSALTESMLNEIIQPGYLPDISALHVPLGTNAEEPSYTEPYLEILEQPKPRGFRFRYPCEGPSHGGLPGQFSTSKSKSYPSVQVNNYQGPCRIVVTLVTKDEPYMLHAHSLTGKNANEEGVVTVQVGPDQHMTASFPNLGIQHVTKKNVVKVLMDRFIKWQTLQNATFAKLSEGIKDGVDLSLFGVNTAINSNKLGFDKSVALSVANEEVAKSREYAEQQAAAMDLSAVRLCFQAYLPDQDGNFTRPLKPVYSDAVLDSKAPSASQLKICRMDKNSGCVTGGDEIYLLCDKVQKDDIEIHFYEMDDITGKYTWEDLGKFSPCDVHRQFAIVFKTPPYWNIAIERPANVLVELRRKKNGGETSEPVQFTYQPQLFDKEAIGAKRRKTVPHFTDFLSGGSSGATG

The target of assay [2] is T3, GST-Nv-NF-kB (Ser allele) (Nematostella vectensis, UniProt A7UNT2 2-411).
T3 sequence: T2 sequence with Q21R, C66S, S207N, E215Q, V217A, E225K, A268E, D399E

For another assay, the target named is T4, GST-Dm-Relish (Drosophila melanogaster, UniProt Q94527 99-473).
T4 sequence: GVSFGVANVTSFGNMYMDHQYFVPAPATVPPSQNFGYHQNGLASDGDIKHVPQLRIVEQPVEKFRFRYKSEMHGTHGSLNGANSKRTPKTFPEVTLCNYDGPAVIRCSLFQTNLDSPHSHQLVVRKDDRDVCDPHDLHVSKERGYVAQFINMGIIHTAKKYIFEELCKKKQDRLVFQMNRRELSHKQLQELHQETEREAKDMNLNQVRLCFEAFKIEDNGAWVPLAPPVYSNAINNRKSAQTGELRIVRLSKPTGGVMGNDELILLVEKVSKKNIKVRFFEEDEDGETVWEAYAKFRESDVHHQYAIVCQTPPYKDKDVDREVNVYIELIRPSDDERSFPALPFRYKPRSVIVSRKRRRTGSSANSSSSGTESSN

Another assay has as its target T5, GST-Aq-NF-kB (Amphimedon queenslandica, UniProt A9Y5G7 2-389).
T5 sequence: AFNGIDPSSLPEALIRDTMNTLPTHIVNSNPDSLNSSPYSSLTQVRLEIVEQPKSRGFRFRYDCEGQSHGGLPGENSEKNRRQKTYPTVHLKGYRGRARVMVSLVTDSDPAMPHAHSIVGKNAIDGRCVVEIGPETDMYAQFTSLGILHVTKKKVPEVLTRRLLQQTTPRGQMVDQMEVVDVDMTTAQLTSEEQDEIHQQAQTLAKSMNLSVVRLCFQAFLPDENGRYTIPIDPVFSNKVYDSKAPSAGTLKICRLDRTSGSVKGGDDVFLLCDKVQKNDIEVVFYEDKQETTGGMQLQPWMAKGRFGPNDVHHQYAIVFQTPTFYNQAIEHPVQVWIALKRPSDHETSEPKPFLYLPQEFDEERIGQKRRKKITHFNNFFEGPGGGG

For another assay, the target named is GST-Hu-p50 (Homo sapiens, UniProt P19838 7-356).
A further assay has as its target T6, GST-Co-NF-kB (Capsaspora owczarzaki, UniProt F1ARL5 200-546).
T6 sequence: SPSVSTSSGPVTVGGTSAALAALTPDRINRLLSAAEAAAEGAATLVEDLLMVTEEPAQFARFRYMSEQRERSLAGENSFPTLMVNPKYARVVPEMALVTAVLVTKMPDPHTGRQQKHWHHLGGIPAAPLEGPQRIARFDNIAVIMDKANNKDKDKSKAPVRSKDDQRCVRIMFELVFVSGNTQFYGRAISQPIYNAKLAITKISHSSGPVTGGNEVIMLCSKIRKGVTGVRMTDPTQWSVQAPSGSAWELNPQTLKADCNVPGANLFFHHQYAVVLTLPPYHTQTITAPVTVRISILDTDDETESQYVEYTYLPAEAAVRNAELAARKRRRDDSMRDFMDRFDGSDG

Positions count from the first letter of the chain named.

These results are taken from publication PMC5700166.

GST-Hu-p50, sequence (P19838 7-356): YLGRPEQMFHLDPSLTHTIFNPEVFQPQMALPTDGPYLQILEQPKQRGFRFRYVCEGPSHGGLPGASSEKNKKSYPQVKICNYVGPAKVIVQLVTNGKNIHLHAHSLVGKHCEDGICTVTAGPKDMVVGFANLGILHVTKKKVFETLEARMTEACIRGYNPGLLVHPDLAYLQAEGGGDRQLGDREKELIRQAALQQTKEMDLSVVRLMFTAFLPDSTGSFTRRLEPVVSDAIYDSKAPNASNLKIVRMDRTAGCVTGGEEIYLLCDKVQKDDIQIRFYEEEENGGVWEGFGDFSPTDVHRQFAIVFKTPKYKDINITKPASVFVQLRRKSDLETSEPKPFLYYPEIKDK

“CCGATTAACATCAGGAAAGACCCTGATGTTAATCGGGTCTTGATTCGCTTGACGCTGCTG”: the binding signal turned out to be 2.17 z-score with GST-Ap-NF-kB RHD; 4.11 z-score in assay [1]; 1.92 z-score in assay [2]; 4.41 z-score with GST-Dm-Relish; 6.37 z-score with GST-Aq-NF-kB; 3.3 z-score with GST-Hu-p50.
“CCGATTAACATCAGGGAGGTACCTGATGTTAATCGGGTCTTGATTCGCTTGACGCTGCTG”: the binding signal came out at 3.34 z-score in the assay with GST-Ap-NF-kB RHD; 2.59 z-score in assay [1]; 2.93 z-score in assay [2]; 5.13 z-score in the assay with GST-Dm-Relish; 3.92 z-score with GST-Aq-NF-kB; 2.03 z-score with GST-Hu-p50.
On to “CCGATTAACATCAAAGAGTCCCCTGATGTTAATCGGGTCTTGATTCGCTTGACGCTGCTG”, for which the binding signal is 6.56 z-score with GST-Ap-NF-kB RHD; 6.17 z-score in assay [1]; 3.49 z-score in the assay with GST-Co-NF-kB; 6.3 z-score with GST-Dm-Relish; 5.8 z-score with GST-Aq-NF-kB; 5.88 z-score with GST-Hu-p50.
For the sequence “CCGATTAACATCAAATAAGCCCCTGATGTTAATCGGGTCTTGATTCGCTTGACGCTGCTG”, the binding signal with GST-Ap-NF-kB RHD was determined as 3.57 z-score; in assay [1] it was 5.54 z-score; in the assay with GST-Co-NF-kB it was 1.15 z-score; with GST-Dm-Relish, 4.29 z-score; in the assay with GST-Aq-NF-kB it was 5.74 z-score; with GST-Hu-p50, 4.31 z-score.
On to “CCGATTAACATCACGAAAGTCCCTGATGTTAATCGGGTCTTGATTCGCTTGACGCTGCTG”, for which the binding signal in the assay with GST-Ap-NF-kB RHD turned out to be 6.26 z-score; in assay [1] it was 6.77 z-score; in assay [2], 7.54 z-score; with GST-Dm-Relish, 5.86 z-score; in the assay with GST-Aq-NF-kB, 5.78 z-score; in the assay with GST-Hu-p50 it was 5.45 z-score.
Regarding “CCGATTAACATCAGGAAACCACCTGATGTTAATCGGGTCTTGATTCGCTTGACGCTGCTG”, the binding signal with GST-Ap-NF-kB RHD stood at 4.41 z-score; in assay [1], 4.04 z-score; in assay [2], 3.92 z-score; in the assay with GST-Dm-Relish, 7.57 z-score; in the assay with GST-Aq-NF-kB it was 6.62 z-score; with GST-Hu-p50, 6.09 z-score.
With “CCGATTAACATCAGGTAATTTTATGATGTTAATCGGGTCTTGATTCGCTTGACGCTGCTG”, the binding signal turned out to be 1.38 z-score with GST-Ap-NF-kB RHD; 3.29 z-score in assay [1]; 5.66 z-score in assay [2]; 3.58 z-score with GST-Dm-Relish; 2.95 z-score with GST-Aq-NF-kB; 4.06 z-score in the assay with GST-Hu-p50.
As to “CCGATTAACATCAAAAAAGTACCTGATGTTAATCGGGTCTTGATTCGCTTGACGCTGCTG”, the binding signal in the assay with GST-Ap-NF-kB RHD came to 4.63 z-score; in assay [1], 7.84 z-score; in assay [2], 11.4 z-score; in the assay with GST-Dm-Relish it was 9.37 z-score; with GST-Aq-NF-kB, 5.47 z-score; with GST-Hu-p50, 5.8 z-score.
With “CCGATTAACATCAGGCCATTCCCTGATGTTAATCGGGTCTTGATTCGCTTGACGCTGCTG”, the binding signal amounted to 1.39 z-score with GST-Ap-NF-kB RHD; 2.63 z-score in assay [1]; 1.77 z-score in assay [2]; 2.6 z-score in the assay with GST-Dm-Relish; 4.37 z-score with GST-Aq-NF-kB; 1.79 z-score in the assay with GST-Hu-p50.
For the sequence “CCGATTAACATCAGGATAGCCCCTGATGTTAATCGGGTCTTGATTCGCTTGACGCTGCTG”, the binding signal with GST-Ap-NF-kB RHD is 4 z-score; in assay [1], 4.29 z-score; in assay [2] it was 2.73 z-score; with GST-Dm-Relish it was 2.38 z-score; in the assay with GST-Aq-NF-kB it was 5.49 z-score; with GST-Hu-p50, 3.65 z-score.
Consider “CCGATTAACATCAGGGGGTTCACTGATGTTAATCGGGTCTTGATTCGCTTGACGCTGCTG”, for which the binding signal was 5.94 z-score with GST-Ap-NF-kB RHD; 4.09 z-score in assay [1]; 2.91 z-score with GST-Co-NF-kB; 10.4 z-score with GST-Dm-Relish; 5.84 z-score with GST-Aq-NF-kB; 5.34 z-score with GST-Hu-p50.
Take “CCGATTAACATCAAAGAAGTCCCTGATGTTAATCGGGTCTTGATTCGCTTGACGCTGCTG”: the binding signal amounted to 5.78 z-score in the assay with GST-Ap-NF-kB RHD; 6.68 z-score in assay [1]; 6.97 z-score in assay [2]; 5.18 z-score with GST-Dm-Relish; 5.56 z-score with GST-Aq-NF-kB; 5.29 z-score in the assay with GST-Hu-p50.
As to “CCGATTAACATCAGGGATTTCACTGATGTTAATCGGGTCTTGATTCGCTTGACGCTGCTG”, the binding signal with GST-Ap-NF-kB RHD was determined as 2.71 z-score; in assay [1], 2.33 z-score; in assay [2] it was 1.49 z-score; with GST-Dm-Relish, 6.3 z-score; in the assay with GST-Aq-NF-kB, 4.19 z-score; in the assay with GST-Hu-p50, 2.38 z-score.
Regarding “CCGATTAACATCACGGTTATTCCTGATGTTAATCGGGTCTTGATTCGCTTGACGCTGCTG”, the binding signal with GST-Ap-NF-kB RHD amounted to 1.09 z-score; in assay [1], 1.52 z-score; in assay [2], 2.15 z-score; with GST-Dm-Relish, 3.64 z-score; in the assay with GST-Aq-NF-kB, 2.03 z-score; with GST-Hu-p50, 3.59 z-score.
